# Results reported in PubChem BioAssay (EPA / NIEHS).
# Inconclusive results are not listed. The source made the active and inactive calls. Rule for the calls, unless noted: active = hit-call score of the fitted dose curve at least 0.9, where 1 is the maximum; inactive = score below 0.9.
# Columns and labels:
# [1] = ATG_TAL_CIS: Attagene CIS-FACTORIAL HepG2 Assay for human TAL Basal Promoter (AID 2282966); conditions: HepG2 Attagene cis-factorial TAL promoter reporter; actives raise or lower the signal;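 note: background control endpoint measuring basal TAL promoter reporter mRNA not a specific factor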
# In short: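 In this cell-based multiplex, HepG2 liver cells bearing cis-promoter reporter constructs are dosed for 24 hours. Total RNA is reverse-transcribed and amplified, labelled fragments are sized by capillary electrophoresis, and signal changes are fitted bidirectionally versus DMSO.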
# [2] = ATG_VDRE_CIS: Attagene CIS-FACTORIAL HepG2 Assay for human Vitamin D Receptor Element (VDRE) (AID 2282968); conditions: HepG2 VDRE cis-reporter transcription, actives raise or lower the signal
# In short: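 Cell-based multiplexed reporter format in human liver HepG2 cells, 24 h post-dose. Fluorescence from capillary electrophoresis of reporter cDNA gives the signal, with DMSO as negative control and baseline.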
# [3] = molecular target: X-box-binding protein 1 (Homo sapiens) (UniProt P17861); experiment: ATG_Xbp1_CIS: Attagene CIS-FACTORIAL HepG2 Assay for human X-box Binding Protein 1 (XBP1) (AID 2282972); conditions: HepG2 XBP1 cis-element reporter, Attagene multiplex; actives raise or lower the signal
# X-box-binding protein 1 (Homo sapiens), sequence (P17861 whole entry, looked up): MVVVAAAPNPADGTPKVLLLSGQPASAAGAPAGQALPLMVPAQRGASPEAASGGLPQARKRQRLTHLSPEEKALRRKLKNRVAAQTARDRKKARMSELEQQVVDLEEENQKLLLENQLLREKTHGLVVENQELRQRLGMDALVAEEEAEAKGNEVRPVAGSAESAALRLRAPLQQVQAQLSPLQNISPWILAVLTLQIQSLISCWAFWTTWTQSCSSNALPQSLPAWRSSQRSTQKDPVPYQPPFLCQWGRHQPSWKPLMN
# In short: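 HepG2, transient MRTU transfection (cis-promoter driven), 24 h compound exposure. Total RNA → oligo(dT) RT → PCR → 6-FAM labeling → HpaI cut → CE. Bidirectional fit vs DMSO.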
# [4] = molecular target: Steroid hormone receptor ERR1 (Homo sapiens) (UniProt P11474); experiment: ATG_ERRa_TRANS: Attagene TRANS-FACTORIAL HepG2 Assay for human Estrogen-Related Receptor alpha (ERRa) (AID 2282971; active = hit-call score of the fitted dose curve at least 0.9, where 1 is the maximum); conditions: HepG2 Attagene TRANS reporter, ERRa transactivation
# Steroid hormone receptor ERR1 (Homo sapiens), sequence (P11474 whole entry, looked up, the tested form may be a part): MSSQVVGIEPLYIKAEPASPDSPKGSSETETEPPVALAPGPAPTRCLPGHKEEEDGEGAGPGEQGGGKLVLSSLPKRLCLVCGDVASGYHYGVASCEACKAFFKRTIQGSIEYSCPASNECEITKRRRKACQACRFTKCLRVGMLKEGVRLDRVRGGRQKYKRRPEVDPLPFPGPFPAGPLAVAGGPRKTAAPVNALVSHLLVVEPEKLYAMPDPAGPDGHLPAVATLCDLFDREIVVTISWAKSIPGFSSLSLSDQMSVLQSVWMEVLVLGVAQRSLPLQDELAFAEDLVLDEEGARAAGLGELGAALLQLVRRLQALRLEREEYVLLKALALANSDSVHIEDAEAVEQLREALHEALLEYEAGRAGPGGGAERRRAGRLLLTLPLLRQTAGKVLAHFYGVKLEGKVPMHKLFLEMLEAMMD
# In short: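 Transfected HepG2, 24 h dosing, ERRa-Gal4 chimera driving GAL4-UAS reporter. Readout: reporter mRNA via RT-PCR plus capillary electrophoresis (fluorescence). Positive direction vs DMSO control.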
# [5] = ATG_GAL4_TRANS: Attagene TRANS-FACTORIAL HepG2 Assay for GAL4 (Internal Marker) (AID 2282976; active = hit-call score of the fitted dose curve at least 0.9, where 1 is the maximum); conditions: HepG2 Attagene TRANS GAL4 internal marker reporter
# In short: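 RT-PCR/capillary electrophoresis readout of reporter mRNA. HepG2, transient MRTU transfection (GAL4-UAS reporters), 24 h compound exposure. Background-control endpoint, positive direction vs DMSO baseline.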
# [6] = ATG_M_19_TRANS: Attagene TRANS-FACTORIAL HepG2 Assay for M19 Transcription Factor (Internal Marker) (AID 2282974; active = hit-call score of the fitted dose curve at least 0.9, where 1 is the maximum); conditions: HepG2 Attagene TRANS-FACTORIAL M19 internal marker reporter
# In short: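 24 h chemical exposure of transiently transfected HepG2 (MRTU library). RNA → oligo(dT) RT → PCR → 6-FAM labelling → HpaI cut → CE fluorescence. Positive-direction fit vs DMSO baseline; background internal-marker readout.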
# [7] = molecular target: Estrogen-related receptor gamma (Homo sapiens) (UniProt P62508); experiment: ATG_ERRg_TRANS: Attagene TRANS-FACTORIAL HepG2 Assay for human Estrogen-Related Receptor gamma (ERRg) (AID 2282977; active = hit-call score of the fitted dose curve at least 0.9, where 1 is the maximum;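 note: hits increase reporter signal over DMSO so potencies reflect activators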); conditions: HepG2 Attagene TRANS reporter, ERRg transactivation
# Estrogen-related receptor gamma (Homo sapiens), sequence (P62508 whole entry, looked up, the tested form may be a part): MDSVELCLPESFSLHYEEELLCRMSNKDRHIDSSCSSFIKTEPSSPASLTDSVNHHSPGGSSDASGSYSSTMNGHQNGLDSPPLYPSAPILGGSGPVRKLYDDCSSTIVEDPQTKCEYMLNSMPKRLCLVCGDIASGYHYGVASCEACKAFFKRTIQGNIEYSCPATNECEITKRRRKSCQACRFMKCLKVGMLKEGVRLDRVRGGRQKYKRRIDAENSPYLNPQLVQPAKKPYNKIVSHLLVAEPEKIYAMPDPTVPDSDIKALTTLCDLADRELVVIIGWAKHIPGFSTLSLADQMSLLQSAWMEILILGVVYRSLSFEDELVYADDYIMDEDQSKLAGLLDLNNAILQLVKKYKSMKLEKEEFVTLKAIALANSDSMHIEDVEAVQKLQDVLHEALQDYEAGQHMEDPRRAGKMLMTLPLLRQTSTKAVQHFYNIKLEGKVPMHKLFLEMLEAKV
# In short: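 HepG2 cells transiently transfected with multiplexed GAL4-UAS reporter units and chimeric NR-Gal4 constructs were exposed to test chemicals for 24 h. Reporter mRNA was measured by RT-PCR, 6-FAM primer extension, HpaI digestion and capillary electrophoresis; gain-of-signal versus DMSO.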
# [8] = molecular target: Nuclear receptor subfamily 1 group I member 3 (Homo sapiens) (UniProt Q14994); experiment: ATG_CAR_TRANS: Attagene TRANS-FACTORIAL HepG2 Assay for human Constitutive Androstane Receptor (CAR) (AID 2282969; active = hit-call score of the fitted dose curve at least 0.9, where 1 is the maximum;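 note: activators raise reporter mRNA above DMSO so AC50 marks induction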); conditions: HepG2 Attagene TRANS-FACTORIAL CAR reporter
# Nuclear receptor subfamily 1 group I member 3 (Homo sapiens), sequence (Q14994 whole entry, looked up, the tested form may be a part): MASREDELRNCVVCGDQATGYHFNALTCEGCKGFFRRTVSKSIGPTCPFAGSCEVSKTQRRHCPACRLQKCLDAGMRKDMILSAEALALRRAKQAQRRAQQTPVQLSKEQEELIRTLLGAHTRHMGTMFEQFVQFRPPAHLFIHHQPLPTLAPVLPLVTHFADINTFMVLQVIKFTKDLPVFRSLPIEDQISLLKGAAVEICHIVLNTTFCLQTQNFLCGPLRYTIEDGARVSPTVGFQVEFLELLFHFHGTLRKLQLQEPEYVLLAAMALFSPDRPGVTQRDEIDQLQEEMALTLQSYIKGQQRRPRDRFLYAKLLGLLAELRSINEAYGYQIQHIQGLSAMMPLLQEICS
# In short: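 HepG2 cells transiently transfected with GAL4-UAS reporter units; TRANS format reads activity of exogenous chimeric NR-Gal4 protein. After 24 h dosing, reporter mRNA quantified by RT-PCR, 6-FAM labelling and capillary electrophoresis; gain of signal fitted against DMSO.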
# [9] = molecular target: Estrogen receptor (Homo sapiens) (UniProt P03372); experiment: ATG_ERa_TRANS: Attagene TRANS-FACTORIAL HepG2 Assay for human Estrogen Receptor alpha (ERa) (AID 2282970; active = hit-call score of the fitted dose curve at least 0.9, where 1 is the maximum); conditions: HepG2 Attagene TRANS ERa GAL4 reporter, mRNA
# Estrogen receptor (Homo sapiens), sequence (P03372 whole entry, looked up, the tested form may be a part): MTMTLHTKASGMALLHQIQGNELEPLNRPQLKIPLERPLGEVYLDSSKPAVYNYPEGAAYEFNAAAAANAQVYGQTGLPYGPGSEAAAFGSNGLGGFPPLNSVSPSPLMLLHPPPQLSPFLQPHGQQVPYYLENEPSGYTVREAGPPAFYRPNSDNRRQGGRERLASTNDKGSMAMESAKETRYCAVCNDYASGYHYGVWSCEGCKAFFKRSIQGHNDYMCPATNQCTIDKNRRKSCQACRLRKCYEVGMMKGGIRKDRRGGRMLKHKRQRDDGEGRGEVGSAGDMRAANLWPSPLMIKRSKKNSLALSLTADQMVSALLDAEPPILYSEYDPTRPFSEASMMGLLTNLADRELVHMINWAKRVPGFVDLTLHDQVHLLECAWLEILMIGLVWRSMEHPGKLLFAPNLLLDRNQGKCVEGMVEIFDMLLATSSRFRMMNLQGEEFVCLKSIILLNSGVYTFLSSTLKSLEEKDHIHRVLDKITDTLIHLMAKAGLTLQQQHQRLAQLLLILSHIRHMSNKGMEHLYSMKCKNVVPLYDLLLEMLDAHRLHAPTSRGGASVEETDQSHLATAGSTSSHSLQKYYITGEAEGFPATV
# In short: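 After 24 h of compound treatment, RNA from HepG2 cells bearing transfected GAL4-UAS reporter constructs is converted to cDNA, amplified and fluorescently labelled. Capillary electrophoresis resolves the ERa-linked reporter; DMSO serves as negative control.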
structure (smiles),measurement,setting,value
CC(C)(C)OOC(=O)c1ccccc1,outcome,[1],inactive
same,outcome,[2],inactive
same,AC50,[3],150 µM (active)
Clc1ccc(Cl)c(Cl)c1,outcome,[1],inactive
same,outcome,[2],inactive
same,outcome,[4],inactive
same,outcome,[5],inactive
N#CC(Br)(Br)C(N)=O,outcome,[1],inactive
same,outcome,[2],inactive
same,outcome,[3],inactive
same,outcome,[6],inactive
O=C(N[C@H](c1ccccc1)[C@@H]1CN2CCC1CC2)c1c(Cl)ccc(C(F)(F)F)c1Cl,outcome,[1],inactive
same,outcome,[2],inactive
same,outcome,[4],inactive
same,outcome,[3],inactive
same,outcome,[7],inactive
Oc1ccc2ccc3cccc4ccc1c2c34,outcome,[1],inactive
same,outcome,[2],inactive
same,outcome,[6],inactive
CCC12COCN1COC2,outcome,[1],inactive
same,outcome,[2],inactive
same,outcome,[6],inactive
same,outcome,[5],inactive
CCN(CC)N=O,outcome,[1],inactive
same,outcome,[2],inactive
same,outcome,[3],inactive
Clc1ccccc1Cl,outcome,[1],inactive
same,outcome,[2],inactive
same,outcome,[3],inactive
[Cl-].[Cl-].[Hg+2],outcome,[1],inactive
same,outcome,[2],inactive
same,outcome,[3],inactive
same,outcome,[6],inactive
c1ccc(C2CO2)cc1 (stereo unspecified),outcome,[1],inactive
same,outcome,[2],inactive
same,outcome,[6],inactive
Nc1ccc(Cl)cc1N,outcome,[1],inactive
same,AC50,[2],27.3 µM (active)
same,outcome,[8],inactive
same,outcome,[5],inactive
Brc1ccc(Oc2ccccc2)cc1,outcome,[1],inactive
same,outcome,[2],inactive
same,outcome,[9],inactive
CCCCCCCCCCCCCN1CC(C)OC(C)C1 (stereo unspecified),outcome,[1],inactive
same,outcome,[9],inactive
O=C(Nc1ccccc1)c1ccccc1I,outcome,[1],inactive
same,outcome,[9],inactive
same,outcome,[3],inactive
same,outcome,[6],inactive
CCOc1cccc(C2(N3CCN(c4ccccc4)CC3)CCC(C)CC2)c1 (stereo unspecified),outcome,[1],inactive
same,outcome,[2],inactive
same,outcome,[9],inactive
same,outcome,[5],inactive
c1ccc2c(c1)oc1ccccc12,outcome,[1],inactive
same,outcome,[2],inactive
same,outcome,[8],inactive
same,outcome,[5],inactive
COc1cc(C=O)cc2c1[C@H](COC(N)=O)[C@]1(OC(C)=O)ON2C[C@H]2[C@@H]1N2C(C)=O,AC50,[1],57.3 µM (active)
same,AC50,[2],0.146 µM (active)
same,outcome,[9],inactive
same,outcome,[4],inactive
same,outcome,[5],inactive
Cc1ccc(N)cc1,outcome,[1],inactive
same,outcome,[8],inactive
same,outcome,[3],inactive
same,outcome,[6],inactive
same,outcome,[7],inactive
CN(C)c1ccccc1,outcome,[1],inactive
same,outcome,[2],inactive
same,outcome,[4],inactive
same,outcome,[3],inactive
same,outcome,[5],inactive
same,outcome,[7],inactive
CCCCCCCCOC(=O)c1ccc(C(=O)OCCCCCCCC)c(C(=O)OCCCCCCCC)c1,outcome,[1],inactive
same,outcome,[6],inactive
CC(C)(O)c1cnn2c(-c3ccc(F)c(-c4c(F)cccc4C#N)c3)cnc2n1,outcome,[1],inactive
same,AC50,[2],0.538 µM (active)
same,outcome,[6],inactive
same,outcome,[7],inactive
CCN(CC)CCO,outcome,[1],inactive
same,outcome,[3],inactive
